For orientation: AC50 means the concentration at which the activity in the assay is half-maximal.

The source made the active and inactive calls. The calls were made as follows: active = hit-call score of the fitted dose curve at least 0.9, where 1 is the maximum; inactive = score below 0.9.

These results are taken from PubChem BioAssay (EPA / NIEHS).

Sequence of Paired box protein Pax-6 (Homo sapiens) (P26367 whole entry, looked up): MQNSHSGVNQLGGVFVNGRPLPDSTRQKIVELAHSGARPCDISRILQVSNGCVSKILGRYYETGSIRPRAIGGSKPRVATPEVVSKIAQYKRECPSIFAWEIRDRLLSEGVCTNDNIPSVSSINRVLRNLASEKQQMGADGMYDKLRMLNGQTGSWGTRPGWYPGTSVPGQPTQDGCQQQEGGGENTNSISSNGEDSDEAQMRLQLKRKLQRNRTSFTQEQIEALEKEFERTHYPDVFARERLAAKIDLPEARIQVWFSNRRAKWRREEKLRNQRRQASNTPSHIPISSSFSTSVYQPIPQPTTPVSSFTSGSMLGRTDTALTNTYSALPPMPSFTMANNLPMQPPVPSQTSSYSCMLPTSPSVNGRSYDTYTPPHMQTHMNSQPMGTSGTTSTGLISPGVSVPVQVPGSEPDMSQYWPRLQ

The target of the test is Paired box protein Pax-6 (Homo sapiens) (UniProt P26367). The test is described as follows: ATG_Pax6_CIS: Attagene CIS-FACTORIAL HepG2 Assay for human Paired Box 6 (PAX6) (AID 2282956). Conditions: HepG2 CIS-FACTORIAL PAX6 reporter transcription, RNA readout; actives raise or lower the signal. As for the experimental part:
ATG_CIS is a cell-based, multiplexed-readout assay that uses HepG2, a human liver cell line, with measurements taken at 24 hours after chemical dosing in a 24-well plate.ATG_Pax6_CIS is one of 52 assay component(s) measured or calculated from the ATG_CIS assay. It is designed to make measurements of mRNA induction, a form of inducible reporter, as detected with fluorescence intensity signals by Reverse transcription polymerase chain reaction (RT-PCR) and Capillary electrophoresis technology.Data from the assay component ATG_Pax6_CIS was analyzed into 1 assay endpoint. This assay endpoint, ATG_Pax6_CIS, was analyzed with bidirectional fitting relative to DMSO as the negative control and baseline of activity. Using a type of inducible reporter, measures of mRNA for gain or loss-of-signal activity can be used to understand the reporter gene at the transcription factor-level as they relate to the gene PAX6. Furthermore, this assay endpoint can be referred to as a primary readout, because this assay has produced multiple assay endpoints where this one serves a reporter gene function. To generalize the intended target to other relatable targets, this assay endpoint is annotated to the dna binding intended target family, where the subfamily is paired box protein.
Human liver HepG2 cells are transiently transfected with multiple reporter transcription units (MRTUs) in 6-well plates using FuGene 6 reagent (Roche; 3 ml FuGene/1 mg DNA). The MRTU constructs are regulated by a cis-regulating element (promoter). […] A major difference between the CIS and TRANS system is that in CIS activities of endogenous TFs are measured, whereas the TRANS assay evaluates changes in activities of exogenous, chimeric NR-Gal4 proteins. […] At the end of 24 hour incubation, total RNA was isolated using TriZol reagent (Invitrogen). The isolated RNA is then reverse-transcribed using oligo(dT) primer and Mo-MLV reverse transcriptase (Invitrogen) with DNAse I (Ambion) treatment for 30 min. The one-tenth of the produced cDNA was amplified by PCR using Taq DNA polymerase (Invitrogen) and two reporter sequence-specific primers. The PCR products were fluorescently labeled by primer extension with 6-arboxyfluorescein (6-FAM) 5'-labeled reporter sequence-specific primer (2 min at 95 C, 20 s at 68 C and 10 min at 72 C) and these products were digested with 5U of HpaI (New England Biolabs) for 2h at 37 C. The fragments were purified using Qiaquick PCR columns (Qiagen), analyzed on an ABI 3130xL genetic analyzer (Applied Biosystems) with peak positions identified by using a set of X-rhodamine (ROX)-labeled MapMarker1000 molecular weight standards (BioVentures). The raw capillary electrophoresis data was processed using Attagraph software (Attagene).
Consider `N#C/C=C/c1ccccc1`, for which the compound was called inactive.

Take `C=CC(=O)OCC(F)(F)C(F)F`: the call was inactive. On the same count and under the same terms, next, `O=P1(N(CCCl)CCCl)NCCCO1` (stereo not given): “inactive”; `Nc1ccc(Cl)cc1`: “inactive”. Same read-out and setting: next, `Cc1c([N+](=O)[O-])cc2c(c1[N+](=O)[O-])C(C)(C)CC2(C)C`: “inactive”; `Nc1ccc(Sc2ccc(N)cc2)cc1`: “inactive”. On the same count and under the same terms, to `Cc1ccc(O)cc1C` belongs “inactive”; to `O=C(O)C=CC(F)(C(F)(F)F)C(F)(F)F`, “inactive”; to `CCNc1nc(Cl)nc(NC(C)(C)C)n1`, “inactive”. On to `C/C(=N\NC(=O)Nc1cc(F)cc(F)c1)c1ncccc1C(=O)O`, for which the result was inactive. The same measure, in the same setting: to `CC(C)Nc1ccc(Nc2ccccc2)cc1` belongs “inactive”. As for `O=c1ssc(Cl)c1Cl`, the AC50 was 62.5 µM (active). In the case of `CC(Cl)CN(C)C` (stereo not given), the outcome was inactive.

Take `COP(=O)(O)OC`: the call was inactive. On the same count and under the same terms, next, `Cc1ccc2c(c1N)C(=O)c1ccccc1C2=O`: “inactive”.

As for `CCCN(CCC)c1c([N+](=O)[O-])cc(C(C)C)cc1[N+](=O)[O-]`, the compound was called inactive. The same measure, in the same setting: to `Cc1cc(C)c(C(=O)P(=O)(c2ccccc2)c2ccccc2)c(C)c1` belongs “inactive”. On the same count and under the same terms, next, `NNC(N)=S`: “inactive”; `c1ccc2c(c1)Nc1ccccc1S2`: “inactive”; `Cn1[nH]nnc1=S`: “inactive”. Take `CNC(=O)Oc1ccc(N(C)C)c(C)c1`: the outcome was inactive.

Regarding `CC1=C(C(=O)Nc2ccccc2)S(=O)(=O)CCO1`, the AC50 is 19.9 µM (active). Turning to `O=S(=O)(F)C(F)(F)C(F)(F)C(F)(F)C(F)(F)C(F)(F)C(F)(F)C(F)(F)C(F)(F)F`, the call was inactive. The same measure, in the same setting: to `O=C(O)C(F)(F)C(F)(F)C(=O)O` belongs “inactive”. Still for that read-out and setting: next, `O=C(CBr)OCc1ccccc1`: “inactive”.

As to `ClC1=C(Cl)C2(Cl)C3C(Cl)C(Cl)CC3C1(Cl)C2(Cl)Cl` (stereo not given), the compound was classed as inactive. Still for that read-out and setting: to `CCOP(=S)(Oc1ccc([N+](=O)[O-])cc1)c1ccccc1` (stereo not given) belongs “inactive”; to `CCOP(=S)(OCC)SCS(=O)(=O)CC`, “inactive”; to `ClC(Cl)c1ccccc1`, “inactive”. In the case of `O=S1(=O)OCC2C(CO1)C1(Cl)C(Cl)=C(Cl)C2(Cl)C1(Cl)Cl` (stereo not given), the AC50 was 100 µM (active). For `O=C(O)C(F)(F)OC(F)(F)C(F)(F)OC(F)(F)C(=O)O`, the result was inactive. The same measure, in the same setting: next, `CCCCOCCOP(=O)(OCCOCCCC)OCCOCCCC`: “inactive”; `ClC(Cl)(Cl)c1ccccc1`: “inactive”.

With `CC(Cc1ccc(OCC(=O)O)cc1)NCC(O)c1csc(C(F)(F)F)n1` (stereo not given), the result was inactive. Still for that read-out and setting: next, `N#Cc1ccc(O)cc1`: “inactive”. For the compound `CCCCc1ccc(O)cc1`, the call was inactive. Still for that read-out and setting: to `CN(C)C(=O)Cl` belongs “inactive”. Same read-out and setting: next, `CSC(C)(C)C=NO`: “inactive”. As for `CC(O)C(F)(F)C(F)(F)F` (stereo not given), the result was inactive. The same measure, in the same setting: next, `CC(C)(C)OOC(C)(C)C`: “inactive”.
